# Measured values from the supplement of paper PMC12282887.
# ± gives the standard deviation of the averaged measurements.
# How the values were obtained:
# Assay in all cases: promoter activity interaction Z-score (Lux/OD deviation from empty-vector control); higher = stronger promoter induction by the compound
# [1] = tested on: E. coli BW25113 acrABp lux reporter
# In short: (§1)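 E. coli BW25113 (wild type or marA, soxS or rob deletion) carrying low-copy luxCDABE promoter reporters grew in 40 µl LB Lennox in 384-well plates at 37°C. Each compound was tested at four 1:2 dilutions in biological duplicates. OD600 and luminescence were read every 30 min for 12 h. Areas were taken over 0–8 h (wild type) or 1–9 h (mutants), and wells below 10% of median growth area were removed. The score is the Z-transformed residual of growth-normalised luminescence fitted against the empty-vector control.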
# [2] = tested on: E. coli BW25113 micFp lux reporter
# In short: as §1
# [3] = tested on: E. coli BW25113 ompFp lux reporter
# In short: as §1
# [4] = tested on: E. coli BW25113 robp lux reporter
# In short: as §1
# [5] = tested on: E. coli BW25113 soxSp lux reporter
# In short: as §1
# [6] = tested on: E. coli BW25113 tolCp lux reporter
# In short: as §1
# [7] = 8.6 µg/ml, genetic background: wild type
# [8] = 8.6 µg/ml, genetic background: ΔmarA
# [9] = 8.6 µg/ml, genetic background: Δrob
# [10] = 8.6 µg/ml, genetic background: ΔsoxS
# [11] = 17.1 µg/ml, genetic background: wild type
# [12] = 17.1 µg/ml, genetic background: ΔmarA
# [13] = 17.1 µg/ml, genetic background: Δrob
# [14] = 17.1 µg/ml, genetic background: ΔsoxS
# [15] = 34.3 µg/ml, genetic background: wild type
# [16] = 34.3 µg/ml, genetic background: ΔmarA
# [17] = 34.3 µg/ml, genetic background: Δrob
# [18] = 34.3 µg/ml, genetic background: ΔsoxS
# [19] = 68.6 µg/ml, genetic background: wild type
# [20] = 68.6 µg/ml, genetic background: ΔmarA
# [21] = 68.6 µg/ml, genetic background: Δrob
# [22] = 68.6 µg/ml, genetic background: ΔsoxS
structure (smiles),measurement,setting,value
Nc1ccc(C(=O)O)cc1 [4-Aminobenzoic acid],promoter activity interaction Z-score,[1]; [7],-0.327 ± 0.11
same,promoter activity interaction Z-score,[1]; [8],-0.528 ± 0.3
same,promoter activity interaction Z-score,[1]; [9],0.0646 ± 0.18
same,promoter activity interaction Z-score,[1]; [10],0.357 ± 0.28
same,promoter activity interaction Z-score,[1]; [11],0.051 ± 0.24
same,promoter activity interaction Z-score,[1]; [12],-0.48 ± 0.058
same,promoter activity interaction Z-score,[1]; [13],0.185 ± 0.16
same,promoter activity interaction Z-score,[1]; [14],0.299 ± 0.26
same,promoter activity interaction Z-score,[1]; [15],-0.112 ± 0.046
same,promoter activity interaction Z-score,[1]; [16],-0.447 ± 1.1
same,promoter activity interaction Z-score,[1]; [17],-0.379 ± 0.054
same,promoter activity interaction Z-score,[1]; [18],0.511 ± 1.2
same,promoter activity interaction Z-score,[1]; [19],0.119 ± 0.39
same,promoter activity interaction Z-score,[1]; [20],1.54 ± 0.67
same,promoter activity interaction Z-score,[1]; [21],1.31 ± 0.45
same,promoter activity interaction Z-score,[1]; [22],1.66 ± 1.3
same,promoter activity interaction Z-score,[2]; [7],0.00335 ± 0.11
same,promoter activity interaction Z-score,[2]; [8],0.0686 ± 0.11
same,promoter activity interaction Z-score,[2]; [9],0.0394 ± 0.14
same,promoter activity interaction Z-score,[2]; [10],0.675 ± 0.52
same,promoter activity interaction Z-score,[2]; [11],0.408 ± 0.1
same,promoter activity interaction Z-score,[2]; [12],0.209 ± 0.16
same,promoter activity interaction Z-score,[2]; [13],0.289 ± 0.15
same,promoter activity interaction Z-score,[2]; [14],0.578 ± 0.075
same,promoter activity interaction Z-score,[2]; [15],0.901 ± 0.57
same,promoter activity interaction Z-score,[2]; [16],0.213 ± 0.23
same,promoter activity interaction Z-score,[2]; [17],0.391 ± 0.17
same,promoter activity interaction Z-score,[2]; [18],1.38 ± 0.55
same,promoter activity interaction Z-score,[2]; [19],1.16 ± 0.52
same,promoter activity interaction Z-score,[2]; [20],0.44 ± 0.26
same,promoter activity interaction Z-score,[2]; [21],1.42 ± 0.091
same,promoter activity interaction Z-score,[2]; [22],1.7 ± 0.14
same,promoter activity interaction Z-score,[3]; [7],-0.317 ± 0.4
same,promoter activity interaction Z-score,[3]; [8],0.283 ± 0.085
same,promoter activity interaction Z-score,[3]; [9],0.0614 ± 0.37
same,promoter activity interaction Z-score,[3]; [10],0.333 ± 0.36
same,promoter activity interaction Z-score,[3]; [11],0.0303 ± 0.3
same,promoter activity interaction Z-score,[3]; [12],0.284 ± 0.18
same,promoter activity interaction Z-score,[3]; [13],0.709 ± 0.41
same,promoter activity interaction Z-score,[3]; [14],0.198 ± 0.39
same,promoter activity interaction Z-score,[3]; [15],-0.722 ± 0.31
same,promoter activity interaction Z-score,[3]; [16],-0.0385 ± 0.32
same,promoter activity interaction Z-score,[3]; [17],-1.06 ± 0.97
same,promoter activity interaction Z-score,[3]; [18],0.199 ± 1.1
same,promoter activity interaction Z-score,[3]; [19],-0.481 ± 0.17
same,promoter activity interaction Z-score,[3]; [20],1.24 ± 0.08
same,promoter activity interaction Z-score,[3]; [21],1.09 ± 0.2
same,promoter activity interaction Z-score,[3]; [22],0.488 ± 0.83
same,promoter activity interaction Z-score,[4]; [7],0.134 ± 0.3
same,promoter activity interaction Z-score,[4]; [8],0.171 ± 0.2
same,promoter activity interaction Z-score,[4]; [9],0.341 ± 0.11
same,promoter activity interaction Z-score,[4]; [10],0.571 ± 0.73
same,promoter activity interaction Z-score,[4]; [11],0.745 ± 0.54
same,promoter activity interaction Z-score,[4]; [12],1.04 ± 0.39
same,promoter activity interaction Z-score,[4]; [13],0.56 ± 0.27
same,promoter activity interaction Z-score,[4]; [14],0.303 ± 0.42
same,promoter activity interaction Z-score,[4]; [15],0.118 ± 0.27
same,promoter activity interaction Z-score,[4]; [16],0.355 ± 0.34
same,promoter activity interaction Z-score,[4]; [17],-0.251 ± 0.88
same,promoter activity interaction Z-score,[4]; [18],-0.337 ± 0.84
same,promoter activity interaction Z-score,[4]; [19],0.598 ± 0.44
same,promoter activity interaction Z-score,[4]; [20],1.92 ± 1.2
same,promoter activity interaction Z-score,[4]; [21],2.53 ± 2.5
same,promoter activity interaction Z-score,[4]; [22],2.68 ± 1.7
same,promoter activity interaction Z-score,[5]; [7],0.154 ± 0.019
same,promoter activity interaction Z-score,[5]; [8],0.4615 ± 0.00081
same,promoter activity interaction Z-score,[5]; [9],0.443 ± 0.19
same,promoter activity interaction Z-score,[5]; [10],0.4 ± 0.53
same,promoter activity interaction Z-score,[5]; [11],0.18 ± 0.23
same,promoter activity interaction Z-score,[5]; [12],0.618 ± 0.11
same,promoter activity interaction Z-score,[5]; [13],0.555 ± 0.098
same,promoter activity interaction Z-score,[5]; [14],0.287 ± 0.083
same,promoter activity interaction Z-score,[5]; [15],0.259 ± 0.017
same,promoter activity interaction Z-score,[5]; [16],0.436 ± 0.14
same,promoter activity interaction Z-score,[5]; [17],0.48 ± 0.11
same,promoter activity interaction Z-score,[5]; [18],0.363 ± 0.93
same,promoter activity interaction Z-score,[5]; [19],-0.597 ± 0.028
same,promoter activity interaction Z-score,[5]; [20],0.693 ± 0.26
same,promoter activity interaction Z-score,[5]; [21],0.532 ± 0.4
same,promoter activity interaction Z-score,[5]; [22],-0.372 ± 0.24
same,promoter activity interaction Z-score,[6]; [7],-0.592 ± 1.1
same,promoter activity interaction Z-score,[6]; [8],0.924 ± 0.68
same,promoter activity interaction Z-score,[6]; [9],-0.26 ± 0.81
same,promoter activity interaction Z-score,[6]; [10],0.91 ± 0.25
same,promoter activity interaction Z-score,[6]; [11],-0.356 ± 1
same,promoter activity interaction Z-score,[6]; [12],0.371 ± 2.1
same,promoter activity interaction Z-score,[6]; [13],0.781 ± 1.4
same,promoter activity interaction Z-score,[6]; [14],-0.463 ± 0.096
same,promoter activity interaction Z-score,[6]; [15],0.348 ± 0.41
same,promoter activity interaction Z-score,[6]; [16],0.458 ± 1.9
same,promoter activity interaction Z-score,[6]; [17],0.119 ± 0.56
same,promoter activity interaction Z-score,[6]; [18],1.86 ± 0.96
same,promoter activity interaction Z-score,[6]; [19],0.28 ± 0.49
same,promoter activity interaction Z-score,[6]; [20],2.27 ± 0.56
same,promoter activity interaction Z-score,[6]; [21],0.498 ± 0.67
same,promoter activity interaction Z-score,[6]; [22],1.22 ± 0.073
